G9a inh = blocks human histone lysine methyltransferase G9a; Potency, µM (titrated, usually from 102 µM), inactives show at the top dose activity, negative = inhibition, most hits filed as inhibitors; G9a H3K9 monomethylation, AlphaScreen, 2 h; 8.8% of 350,000 active; Q96KQ7; also: potency is read from the fitted curve at half-maximal effect; nearly all actives have a fitted effect of over 75% in size
Target sequence (Q96KQ7 913-1193 limits assumed): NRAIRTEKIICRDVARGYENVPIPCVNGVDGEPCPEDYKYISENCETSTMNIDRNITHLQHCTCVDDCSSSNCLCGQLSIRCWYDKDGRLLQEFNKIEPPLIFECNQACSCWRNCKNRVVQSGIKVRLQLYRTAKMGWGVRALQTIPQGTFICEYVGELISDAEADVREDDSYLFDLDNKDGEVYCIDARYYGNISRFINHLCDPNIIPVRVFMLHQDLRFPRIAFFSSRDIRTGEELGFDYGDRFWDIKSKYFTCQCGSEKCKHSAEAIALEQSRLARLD
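G9a (20 nM) preincubated 15 min RT with compounds, then 500 nM biotinylated H3K9 peptide and 20 uM SAM added; 2 h RT reaction. Monomethyl-H3K9 product detected by AlphaScreen with anti-H3K9me1 antibody, streptavidin donor and anti-rabbit IgG acceptor beads.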
PLK1 PBD block = blocks phosphopeptide binding to human PLK1 polo-box domain | P53350 | Plk1 PBD binding of FITC phosphopeptide, fluorescence polarization | Potency, µM, inactives show max response, negative = inhibition, most hits filed as inhibitors | 2.8% of 360,000 active | AID 720504; also: potency is read from the fitted curve at half-maximal effect; series mostly up to about 57 µM; nearly all actives have a fitted effect of over 65% in size
VDR inhibitor = inhibitors of human vitamin D receptor; VDR-SRC2-3 peptide fluorescence polarization, 2 h; Potency, µM, for inactives: max response, negative = inhibition, hits mostly inhibitors; 0.93% of 400,000 active; AID 504847; also: potency is read from the fitted curve at half-maximal effect
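Measured by FP: displacement of SRC2-3 coactivator peptide from VDR by library compounds, following a two-hour ambient incubation.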
MmCpn inh = blocks the Methanococcus maripaludis chaperonin Mm-Cpn. purified Mm-Cpn ATPase, ADP Transcreener TR-FRET. Potency, µM (doses to about 76.9 µM), inactives show at the top dose activity, negative = inhibition, hits mostly inhibitors. 0.031% of 330,000 active; also: potency is read from the fitted curve at half-maximal effect; nearly all actives have a fitted effect of over 80% in size
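Purified archaeal chaperonin (25 nM final) was preincubated with compound for 10 min at 37°C, then ATP (10 uM final) was added for 30 min at 37°C in Tris pH 7.4/KCl/MgCl2/DTT buffer. ADP was quantified by HTRF Transcreener TR-FRET.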
CCT chaperon mod = changes cytosolic chaperonin activity | 0.3% of 360,000 active | purified chaperonin ATPase assay, HTRF ADP detection, 30 min | activity change, % (concentration not given with the values), hits read low; in the data active = activity change below about -30%
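ATPase activity: ADP formed was measured by HTRF Transcreener (665/615 nm ratio) after 30 min at 37 deg C with 10 uM ATP. Compounds screened at one 76 uM concentration against 40 or 20 nM TRiC in Tris pH 7.4/KCl/MgCl2/DTT buffer.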
Sfp PPTase inh = inhibitors of Bacillus subtilis Sfp phosphopantetheinyl transferase | Q9F4F7 | Biochemical Sfp PPTase activity, qHTS | Potency, µM, without a hit: largest response in the series, negative = inhibition, most hits filed as inhibitors | 3.5% of 310,000 active | AID 1490;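 also: the enzyme is Sfp with the accession as filed and its product quenches rhodamine fluorescence; potency is read from the fitted curve at half-maximal effect; 0% = enzyme reaction without inhibitor and -100% = no enzyme wells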
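Reaction rates are the 30-min fluorescence difference (ex 525, em 598 nm) in wells containing 15 nM Sfp, 5 uM rhodamine-CoA and 12.5 uM BHQ-2-YbbR at pH 7.6 with 10 mM MgCl2.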
The depositor's hits bear a star; ! = a repeat was not active; [ ] = remark or other dose. Sampled rows, rich in hits. Any-hit rate of the full collection: about 10%. Unless noted, calls follow the shape of the dose curve; as a rule, active = well fitted curve in the direction sought with a large enough effect; inconclusive = small, poorly fitted or top-dose-only effect, or another doubt; inactive = no such curve, though single readings can be large; an effect the other way counts as inactive or inconclusive. Unless noted, % is scaled to controls: 0 for no effect and ±100 for the full control effect.

Screening CC(Cl)(Cl)/C(=N/P(=S)(N1CCOCC1)N1CCOCC1)N1CCOCC1 returned G9a inh 3%, PLK1 PBD block -8%, VDR inhibitor -14%, MmCpn inh 0%, CCT chaperon mod -1 and Sfp PPTase inh 20%.
`CCCCC/C=C\C/C=C\C/C=C\C/C=C\CCCC(N)=O` gave G9a inh 45%[59 µM], VDR inhibitor -1% and Sfp PPTase inh 28%.
Nc1c(C(=O)NCC2CCCO2)c2nc3ccccc3nc2n1Cc1ccco1 (configuration not stated) was read as G9a inh -3%[12.7 µM], PLK1 PBD block -14%, VDR inhibitor 8%, MmCpn inh -5%, CCT chaperon mod 1 and Sfp PPTase inh 4µM*.
`CCCCCCCCCCCCCC(=O)O[C@@H]1[C@@H](C)[C@@]2(O)[C@H](C=C(CO)C[C@]3(O)C(=O)C(C)=C[C@@H]23)[C@@H]2C(C)(C)C12OC(C)=O` (some centres not stated) gave G9a inh 9%[59 µM], VDR inhibitor -3% and Sfp PPTase inh 7%.
CNC(=O)COC(=O)c1ccc(-c2nc3ccccc3s2)s1 was read as G9a inh inconclusive, PLK1 PBD block -3%, VDR inhibitor 1%, MmCpn inh -1%, CCT chaperon mod -4 and Sfp PPTase inh 19%.
For CC[C@@H]1CN2CCc3cc(OC)c(OC)cc3[C@H]2C[C@@H]1C[C@H]1NCCc2cc(OC)c(OC)cc21 the results were G9a inh 2%[21.5 µM], VDR inhibitor -1% and Sfp PPTase inh 2%.
Nc1ccc(Cc2ccc(N)cc2)cc1 was read as PLK1 PBD block 1%, VDR inhibitor 23% and CCT chaperon mod 1.
For CCC(=Nc1ccc(Cc2ccncc2)cc1)c1c(O)n(C)c(=O)n(C)c1=O the results were G9a inh 79µM*, PLK1 PBD block -1%, VDR inhibitor -9%, MmCpn inh -1%, CCT chaperon mod 0 and Sfp PPTase inh 5%.
COC(=O)c1ccc(C(c2c(C)[nH][nH]c2=O)c2c(C)[nH][nH]c2=O)cc1 was read as G9a inh inconclusive, PLK1 PBD block 21µM*, VDR inhibitor inconclusive, MmCpn inh -1%, CCT chaperon mod -1 and Sfp PPTase inh -13%.
Screening O=C1NCCN2CCCC12 (configuration not stated) returned G9a inh 13µM*, PLK1 PBD block -1%, VDR inhibitor 11%, MmCpn inh 1%, CCT chaperon mod 2 and Sfp PPTase inh 14%.
CN1CCc2cc3c(cc2C1C1OC(=O)c2c1ccc1c2OCO1)OCO3 (configuration not stated) was read as Sfp PPTase inh 17%.
Screening COC(=O)/C(C)=C\CC12OC(C)(C)C3CC(C=C4C(=O)c5c(OC)c6c(c(CC=C(C)C)c5OC431)OC(C)(CCC=C(C)C)C=C6)C2=O (configuration not stated) returned VDR inhibitor 2µM* and Sfp PPTase inh inconclusive.
For COc1cc2c3cc1Oc1c(OC)c(OC)cc4c1C(Cc1cccc(c1)Oc1ccc(c(O)c1)CC3N(C)CC2)N(C)CC4 (configuration not stated) the results were G9a inh -4%[2.33 µM], VDR inhibitor 4% and Sfp PPTase inh 2%.
`NC(N)=N/N=C/c1c(Cl)cccc1Cl` gave G9a inh -23%[59 µM], PLK1 PBD block -10%, VDR inhibitor 3%, MmCpn inh 3%, CCT chaperon mod -2 and Sfp PPTase inh 100µM*!.
Screening CCN(CC)c1nc2c(C)cccn2c(=O)c1C=C1C(=O)NC(=O)NC1=O returned G9a inh inconclusive, PLK1 PBD block -16%, VDR inhibitor 9%, MmCpn inh 2%, CCT chaperon mod -1 and Sfp PPTase inh 2%.
`CC(=O)[C@@H]1CC[C@H]2[C@H]3CC[C@H]4C[C@@H](O)CC[C@]4(C)[C@@H]3C(=O)C[C@@]12C` gave G9a inh 22%[21.5 µM], VDR inhibitor 8% and Sfp PPTase inh -3%.
For O=C1CC=C2C3CC4N(CCC45c4ccccc4N1C25)CC3=CCO (configuration not stated) the results were PLK1 PBD block 2%, VDR inhibitor 3% and CCT chaperon mod -2.
CCOC(=O)C(O)(c1ccc(N(C)C(=O)COc2ccccc2)cc1)C(F)(F)F (configuration not stated) was read as PLK1 PBD block 1%, VDR inhibitor -12% and CCT chaperon mod 0.
C/C(=N\Nc1ccccc1)c1c(O)n(-c2ccccc2)c(=O)[nH]c1=O was read as G9a inh 50µM*, PLK1 PBD block 4%, VDR inhibitor -5%, MmCpn inh -2%, CCT chaperon mod 2 and Sfp PPTase inh -4%.
Cc1ccc(-n2c(C)cc(/C=C3/C(=O)NC(=O)N(Cc4ccco4)C3=O)c2C)cc1 was read as G9a inh inconclusive, PLK1 PBD block inconclusive, VDR inhibitor -2%, MmCpn inh -1%, CCT chaperon mod -2 and Sfp PPTase inh inconclusive.
COc1cc2c(cc1OC)-c1c(OC)c(OC)c(CO)c3c1C(C2)N(C)CC3 (configuration not stated) was read as Sfp PPTase inh -1%.
For O=C1C2CCCN2C(c2cccnc2)N1c1nccs1 (configuration not stated) the results were G9a inh 13µM*, PLK1 PBD block -9%, VDR inhibitor 7%, MmCpn inh -1%, CCT chaperon mod -4 and Sfp PPTase inh -7%.
S=C(NCCc1ccccc1)NCCc1cnc[nH]1 was read as G9a inh 16%[0.501 µM], PLK1 PBD block -5%, VDR inhibitor 0%, MmCpn inh 1%, CCT chaperon mod -3 and Sfp PPTase inh inconclusive.
O=C(CCCN1CCC2(CC1)C(=O)N(Cc1cccc(F)c1)CN2c1ccccc1)c1ccc(F)cc1 was read as G9a inh inconclusive, VDR inhibitor inconclusive and Sfp PPTase inh 71µM*.
`CN1C(=O)N(C)C(=O)C2(Cc3cc(N)ccc3N3CCN(c4ccccc4F)CC32)C1=O` (configuration not stated) gave G9a inh 28µM*, MmCpn inh -15% and Sfp PPTase inh 9%.
Screening COc1cc2c(cc1O)C(CCc1ccc(Cl)cc1)N(C)CC2 (configuration not stated) returned Sfp PPTase inh 8%.
`Cn1c(=O)n(C)c2cc(CNCCc3ccc(F)cc3)ccc21` gave G9a inh 7%[59 µM] and VDR inhibitor 16%.
`CNCCc1c(C)n[nH]c1C` gave G9a inh inconclusive, PLK1 PBD block -3%, VDR inhibitor -8%, MmCpn inh -1%, CCT chaperon mod 1 and Sfp PPTase inh 14%.
`CCn1c(O)c(C=NCc2cccs2)c(=O)[nH]c1=O` gave G9a inh -1%, PLK1 PBD block 15µM*, VDR inhibitor inconclusive, MmCpn inh 0%, CCT chaperon mod 1 and Sfp PPTase inh 24%.
Nc1ccc(-c2ccccc2)cc1 was read as PLK1 PBD block 4%, VDR inhibitor 17% and CCT chaperon mod -52*.
